This is an account of results in paper PMC7862700, “An all-to-all approach to the identification of sequence-specific readers for epigenetic DNA modifications on cytosine”.

Holding throughout (test): DAPPL (digital affinity profiling via proximity ligation, sequencing); 10 mM Tris-HCl pH 7.5, 50 mM NaCl, 1 mM DTT, 4% glycerol, room temperature, 30 min; GST-TFs on glutathione beads, 16-mer random dsDNA library, 0.1% formaldehyde crosslink after washing; high values mean tight binding
For one assay, the target named is T1, FLI1 (Homo sapiens, UniProt Q01543 1-452).
T1 sequence: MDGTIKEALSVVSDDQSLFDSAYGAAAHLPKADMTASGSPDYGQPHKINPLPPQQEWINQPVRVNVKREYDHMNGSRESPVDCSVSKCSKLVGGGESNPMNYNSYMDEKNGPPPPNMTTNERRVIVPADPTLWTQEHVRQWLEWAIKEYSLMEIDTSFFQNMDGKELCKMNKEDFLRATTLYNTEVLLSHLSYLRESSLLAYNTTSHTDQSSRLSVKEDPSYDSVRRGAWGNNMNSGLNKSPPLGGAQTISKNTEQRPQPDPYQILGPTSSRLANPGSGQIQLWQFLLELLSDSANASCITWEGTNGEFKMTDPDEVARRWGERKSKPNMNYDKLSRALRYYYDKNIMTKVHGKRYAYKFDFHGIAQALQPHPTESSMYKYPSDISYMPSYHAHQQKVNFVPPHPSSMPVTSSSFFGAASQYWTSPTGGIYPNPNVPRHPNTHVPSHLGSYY
Particulars: protein: recombinant; tags: N-terminal GST; dsDNA, one strand shown. A digest of the protocol: (§1)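 Binding signal is each hexamer's read frequency for a factor divided by its frequency in the tag-only sample. The factors were GST-fused human transcription factors from yeast, captured on glutathione beads, DNA-barcoded and pooled with that sample. Pools were incubated with 200 nmole of a random double-stranded 16-mer DNA library in Tris/NaCl/DTT/glycerol buffer at room temperature for 30 min, then washed, crosslinked with 0.1% formaldehyde, proximity-ligated with BsaI/T4 ligase (1 h, 37 °C), PCR-amplified and sequenced on an Illumina NextSeq500.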

The target in another assay is T2, ELK1 (Homo sapiens, UniProt P19419 1-428).
T2 sequence: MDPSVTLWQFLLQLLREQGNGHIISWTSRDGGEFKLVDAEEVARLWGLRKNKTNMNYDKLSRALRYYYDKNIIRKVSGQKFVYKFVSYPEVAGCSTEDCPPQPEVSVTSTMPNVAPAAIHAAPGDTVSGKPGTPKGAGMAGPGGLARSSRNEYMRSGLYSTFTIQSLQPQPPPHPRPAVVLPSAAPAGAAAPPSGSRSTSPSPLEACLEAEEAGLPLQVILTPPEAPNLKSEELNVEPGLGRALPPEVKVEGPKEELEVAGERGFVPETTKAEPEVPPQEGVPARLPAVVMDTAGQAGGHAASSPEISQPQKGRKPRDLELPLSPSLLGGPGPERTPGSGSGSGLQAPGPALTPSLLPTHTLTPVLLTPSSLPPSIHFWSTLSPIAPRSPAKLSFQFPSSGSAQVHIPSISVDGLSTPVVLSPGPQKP
Particulars: protein: recombinant; tags: N-terminal GST; dsDNA, one strand shown. An outline of the steps:
as §1

In a further assay the target is T3, GABPA (Homo sapiens, UniProt Q06546 1-454).
T3 sequence: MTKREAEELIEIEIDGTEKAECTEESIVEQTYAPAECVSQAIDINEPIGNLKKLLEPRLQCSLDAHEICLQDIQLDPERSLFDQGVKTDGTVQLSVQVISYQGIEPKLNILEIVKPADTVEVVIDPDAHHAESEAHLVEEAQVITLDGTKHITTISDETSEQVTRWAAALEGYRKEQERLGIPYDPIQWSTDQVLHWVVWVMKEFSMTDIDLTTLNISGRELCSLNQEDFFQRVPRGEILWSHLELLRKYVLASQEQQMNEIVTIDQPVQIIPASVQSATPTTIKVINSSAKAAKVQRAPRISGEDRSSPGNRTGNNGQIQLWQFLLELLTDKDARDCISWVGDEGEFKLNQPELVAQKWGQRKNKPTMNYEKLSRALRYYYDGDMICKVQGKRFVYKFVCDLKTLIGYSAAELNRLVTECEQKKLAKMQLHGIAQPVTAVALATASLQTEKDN
Particulars: protein: recombinant; tags: N-terminal GST; dsDNA, one strand shown. An outline of the steps:
as §1

The next assay has as its target T4, ERG (Homo sapiens, UniProt P11308 1-479).
T4 sequence: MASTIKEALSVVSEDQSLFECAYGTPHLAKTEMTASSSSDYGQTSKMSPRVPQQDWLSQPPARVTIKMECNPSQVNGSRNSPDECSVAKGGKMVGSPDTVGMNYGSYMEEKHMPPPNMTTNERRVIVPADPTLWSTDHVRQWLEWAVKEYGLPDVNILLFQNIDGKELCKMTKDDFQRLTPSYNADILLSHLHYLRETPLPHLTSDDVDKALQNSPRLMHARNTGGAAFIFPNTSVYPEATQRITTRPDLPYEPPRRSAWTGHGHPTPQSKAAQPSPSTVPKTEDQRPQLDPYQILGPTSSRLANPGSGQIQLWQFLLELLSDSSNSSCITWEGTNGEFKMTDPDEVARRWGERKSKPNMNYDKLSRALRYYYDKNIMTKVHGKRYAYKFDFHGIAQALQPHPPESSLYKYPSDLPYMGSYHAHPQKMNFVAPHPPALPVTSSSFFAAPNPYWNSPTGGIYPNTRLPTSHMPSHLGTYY
The conditions noted are these: protein: recombinant; tags: N-terminal GST; dsDNA, one strand shown. A digest of the protocol: as §1

For a further assay, the target named is ELF1 (Homo sapiens, UniProt P32519 1-619). The conditions noted are these: protein: recombinant; tags: N-terminal GST; dsDNA, one strand shown. An outline of the steps:
as §1

The target of the next assay is T5, EHF (Homo sapiens, UniProt Q9NZC4 1-300).
T5 sequence: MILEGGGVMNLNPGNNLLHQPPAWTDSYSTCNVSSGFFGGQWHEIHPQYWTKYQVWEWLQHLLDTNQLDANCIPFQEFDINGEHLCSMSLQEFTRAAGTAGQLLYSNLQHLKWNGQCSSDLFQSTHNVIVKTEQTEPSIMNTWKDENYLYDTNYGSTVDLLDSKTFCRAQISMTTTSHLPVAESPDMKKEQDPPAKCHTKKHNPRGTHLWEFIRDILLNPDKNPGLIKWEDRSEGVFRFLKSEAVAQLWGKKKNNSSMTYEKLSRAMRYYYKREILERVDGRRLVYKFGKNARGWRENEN
The conditions noted are these: protein: recombinant; tags: N-terminal GST; dsDNA, one strand shown. An outline of the steps: as §1

The target of the next assay is SPI1 (Homo sapiens, UniProt P17947 1-270). The conditions noted are these: protein: recombinant; tags: N-terminal GST; dsDNA, one strand shown. A digest of the protocol:
as §1

For another assay, the target named is SPIB (Homo sapiens, UniProt Q01892 1-262). The conditions noted are these: protein: recombinant; tags: N-terminal GST; dsDNA, one strand shown. An outline of the steps:
as §1

The target in a further assay is T6, ELK3 (Homo sapiens, UniProt P41970 1-407).
T6 sequence: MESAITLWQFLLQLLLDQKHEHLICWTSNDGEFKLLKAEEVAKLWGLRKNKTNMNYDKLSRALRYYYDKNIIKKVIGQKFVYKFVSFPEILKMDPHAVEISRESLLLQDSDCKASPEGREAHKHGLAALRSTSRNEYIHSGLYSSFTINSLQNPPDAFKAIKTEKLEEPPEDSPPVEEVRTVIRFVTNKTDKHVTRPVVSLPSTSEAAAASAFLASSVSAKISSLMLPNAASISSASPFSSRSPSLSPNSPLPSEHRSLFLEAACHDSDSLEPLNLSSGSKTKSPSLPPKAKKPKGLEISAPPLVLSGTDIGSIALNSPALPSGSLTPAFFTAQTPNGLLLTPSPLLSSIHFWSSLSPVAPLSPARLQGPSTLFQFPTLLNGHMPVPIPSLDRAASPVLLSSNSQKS
The conditions noted are these: protein: recombinant; tags: N-terminal GST; dsDNA, one strand shown. A digest of the protocol:
as §1

The target in the next assay is T7, FEV (Homo sapiens, UniProt Q99581 1-238).
T7 sequence: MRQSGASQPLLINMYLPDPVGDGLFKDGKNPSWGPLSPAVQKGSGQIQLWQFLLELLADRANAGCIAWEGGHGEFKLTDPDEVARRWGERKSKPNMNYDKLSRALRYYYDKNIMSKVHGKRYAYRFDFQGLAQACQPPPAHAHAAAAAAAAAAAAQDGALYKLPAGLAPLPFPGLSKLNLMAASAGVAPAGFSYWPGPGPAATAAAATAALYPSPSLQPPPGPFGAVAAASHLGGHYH
The conditions noted are these: protein: recombinant; tags: N-terminal GST; dsDNA, one strand shown. An outline of the steps:
as §1

In a further assay the target is ETV5 (Homo sapiens, UniProt P41161 1-510). The conditions noted are these: protein: recombinant; tags: N-terminal GST; dsDNA, one strand shown. A digest of the protocol: as §1
ETV5, sequence (P41161 whole entry): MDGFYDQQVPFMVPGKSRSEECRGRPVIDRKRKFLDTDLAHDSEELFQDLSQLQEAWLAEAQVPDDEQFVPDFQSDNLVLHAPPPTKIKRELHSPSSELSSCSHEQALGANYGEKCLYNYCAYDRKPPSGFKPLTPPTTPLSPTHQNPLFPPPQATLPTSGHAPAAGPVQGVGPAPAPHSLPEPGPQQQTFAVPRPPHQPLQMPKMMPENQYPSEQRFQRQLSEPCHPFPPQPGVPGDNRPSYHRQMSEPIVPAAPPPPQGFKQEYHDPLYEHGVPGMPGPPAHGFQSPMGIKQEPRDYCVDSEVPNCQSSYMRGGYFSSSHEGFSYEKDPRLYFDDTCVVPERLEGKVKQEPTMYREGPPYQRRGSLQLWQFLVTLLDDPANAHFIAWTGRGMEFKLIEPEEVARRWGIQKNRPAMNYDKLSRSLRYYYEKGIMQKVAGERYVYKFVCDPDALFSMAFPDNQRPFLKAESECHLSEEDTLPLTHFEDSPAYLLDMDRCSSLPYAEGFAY
The next assay concerns the target HSF1 (Homo sapiens, UniProt Q00613 1-529). Particulars: protein: recombinant; tags: N-terminal GST; chain copies: 3; dsDNA, one strand shown. An outline of the steps: as §1
For another assay, the target named is T8, SPIC (Homo sapiens, UniProt Q8N5J4 1-248).
T8 sequence: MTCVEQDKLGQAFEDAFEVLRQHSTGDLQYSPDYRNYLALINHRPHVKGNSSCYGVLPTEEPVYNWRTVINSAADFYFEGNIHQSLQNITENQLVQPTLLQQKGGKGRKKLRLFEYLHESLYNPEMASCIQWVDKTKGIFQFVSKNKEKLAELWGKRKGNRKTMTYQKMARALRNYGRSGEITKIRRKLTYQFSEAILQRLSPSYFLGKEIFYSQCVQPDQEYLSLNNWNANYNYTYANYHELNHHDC
The conditions noted are these: protein: recombinant; tags: N-terminal GST; dsDNA, one strand shown. An outline of the steps: as §1

The target of a further assay is ELF4 (Homo sapiens, UniProt Q99607 1-663). Particulars: protein: recombinant; tags: N-terminal GST; dsDNA, one strand shown. An outline of the steps:
as §1

Another assay has as its target T9, ELK4 (Homo sapiens, UniProt P28324-2 1-405).
T9 sequence: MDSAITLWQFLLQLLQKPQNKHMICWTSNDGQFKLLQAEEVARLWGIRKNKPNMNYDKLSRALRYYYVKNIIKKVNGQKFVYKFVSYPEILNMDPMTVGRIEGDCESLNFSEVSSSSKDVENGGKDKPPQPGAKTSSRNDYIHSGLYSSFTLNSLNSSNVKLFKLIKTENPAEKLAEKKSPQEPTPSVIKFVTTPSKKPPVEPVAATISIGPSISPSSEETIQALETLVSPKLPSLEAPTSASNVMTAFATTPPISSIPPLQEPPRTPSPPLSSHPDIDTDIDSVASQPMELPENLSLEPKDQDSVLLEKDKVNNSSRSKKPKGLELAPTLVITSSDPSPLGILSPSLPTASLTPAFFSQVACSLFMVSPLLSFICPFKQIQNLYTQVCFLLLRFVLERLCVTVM
The conditions noted are these: protein: recombinant; tags: N-terminal GST; dsDNA, one strand shown. A digest of the protocol:
as §1

The next assay concerns the target T10, ETV2 (Homo sapiens, UniProt O00321 1-342).
T10 sequence: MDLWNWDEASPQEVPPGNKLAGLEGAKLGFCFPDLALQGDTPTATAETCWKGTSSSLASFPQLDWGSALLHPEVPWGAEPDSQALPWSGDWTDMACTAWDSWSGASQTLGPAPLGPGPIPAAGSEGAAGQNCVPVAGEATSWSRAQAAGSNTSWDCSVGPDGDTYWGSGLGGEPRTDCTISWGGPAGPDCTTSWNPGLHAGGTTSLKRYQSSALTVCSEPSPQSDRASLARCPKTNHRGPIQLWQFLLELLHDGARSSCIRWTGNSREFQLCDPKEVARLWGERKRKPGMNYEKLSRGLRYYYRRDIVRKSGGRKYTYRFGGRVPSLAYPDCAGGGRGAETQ
The conditions noted are these: protein: recombinant; tags: N-terminal GST; dsDNA, one strand shown. An outline of the steps:
as §1

In another assay the target is CRX (Homo sapiens, UniProt O43186 1-299). Particulars: protein: recombinant; tags: N-terminal GST; dsDNA, one strand shown. A digest of the protocol: as §1
CRX, sequence (O43186 whole entry): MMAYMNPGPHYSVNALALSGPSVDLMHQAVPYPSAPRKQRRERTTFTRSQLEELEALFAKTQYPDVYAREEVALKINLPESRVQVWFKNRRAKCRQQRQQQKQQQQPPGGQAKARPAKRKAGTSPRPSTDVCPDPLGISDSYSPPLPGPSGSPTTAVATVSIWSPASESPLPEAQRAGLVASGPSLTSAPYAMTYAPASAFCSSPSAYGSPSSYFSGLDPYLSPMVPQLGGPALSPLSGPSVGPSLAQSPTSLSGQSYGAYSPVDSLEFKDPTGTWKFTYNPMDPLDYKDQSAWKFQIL
For a further assay, the target named is ETV1 (Homo sapiens, UniProt P50549 1-477). The conditions noted are these: protein: recombinant; tags: N-terminal GST; dsDNA, one strand shown. A digest of the protocol: as §1
ETV1, sequence (P50549 whole entry): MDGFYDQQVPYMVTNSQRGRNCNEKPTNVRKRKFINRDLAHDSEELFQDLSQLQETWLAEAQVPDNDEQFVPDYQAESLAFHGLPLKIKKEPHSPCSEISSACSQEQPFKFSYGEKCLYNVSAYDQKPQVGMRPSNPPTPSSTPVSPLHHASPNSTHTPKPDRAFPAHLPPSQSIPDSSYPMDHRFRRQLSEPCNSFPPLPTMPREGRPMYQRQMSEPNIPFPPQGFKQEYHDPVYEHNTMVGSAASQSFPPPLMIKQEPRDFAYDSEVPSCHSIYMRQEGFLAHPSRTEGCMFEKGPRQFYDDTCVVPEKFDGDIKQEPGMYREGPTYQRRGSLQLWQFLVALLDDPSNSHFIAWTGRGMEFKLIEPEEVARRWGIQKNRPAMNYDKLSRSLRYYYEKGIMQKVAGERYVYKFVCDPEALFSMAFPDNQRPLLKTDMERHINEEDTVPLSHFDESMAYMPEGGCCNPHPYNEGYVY

ELF4, sequence (Q99607 whole entry): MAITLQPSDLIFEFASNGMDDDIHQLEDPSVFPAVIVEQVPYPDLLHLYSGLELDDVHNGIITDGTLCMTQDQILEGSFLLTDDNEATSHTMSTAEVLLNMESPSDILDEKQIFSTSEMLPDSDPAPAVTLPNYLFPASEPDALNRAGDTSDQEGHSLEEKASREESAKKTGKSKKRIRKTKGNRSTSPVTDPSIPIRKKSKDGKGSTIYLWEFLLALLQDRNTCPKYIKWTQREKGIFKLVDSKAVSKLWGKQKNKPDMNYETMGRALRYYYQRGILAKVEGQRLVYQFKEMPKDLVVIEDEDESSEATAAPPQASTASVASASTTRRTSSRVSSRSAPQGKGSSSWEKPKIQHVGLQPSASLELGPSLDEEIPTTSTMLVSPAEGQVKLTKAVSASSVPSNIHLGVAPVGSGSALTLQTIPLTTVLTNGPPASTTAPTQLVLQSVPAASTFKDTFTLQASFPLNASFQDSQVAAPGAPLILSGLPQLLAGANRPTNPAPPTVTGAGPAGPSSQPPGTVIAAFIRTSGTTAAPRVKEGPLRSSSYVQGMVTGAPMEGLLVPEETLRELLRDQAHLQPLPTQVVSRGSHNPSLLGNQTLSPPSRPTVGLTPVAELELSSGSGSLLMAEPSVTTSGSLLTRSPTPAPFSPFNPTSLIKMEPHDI
ELF1, sequence (P32519 whole entry): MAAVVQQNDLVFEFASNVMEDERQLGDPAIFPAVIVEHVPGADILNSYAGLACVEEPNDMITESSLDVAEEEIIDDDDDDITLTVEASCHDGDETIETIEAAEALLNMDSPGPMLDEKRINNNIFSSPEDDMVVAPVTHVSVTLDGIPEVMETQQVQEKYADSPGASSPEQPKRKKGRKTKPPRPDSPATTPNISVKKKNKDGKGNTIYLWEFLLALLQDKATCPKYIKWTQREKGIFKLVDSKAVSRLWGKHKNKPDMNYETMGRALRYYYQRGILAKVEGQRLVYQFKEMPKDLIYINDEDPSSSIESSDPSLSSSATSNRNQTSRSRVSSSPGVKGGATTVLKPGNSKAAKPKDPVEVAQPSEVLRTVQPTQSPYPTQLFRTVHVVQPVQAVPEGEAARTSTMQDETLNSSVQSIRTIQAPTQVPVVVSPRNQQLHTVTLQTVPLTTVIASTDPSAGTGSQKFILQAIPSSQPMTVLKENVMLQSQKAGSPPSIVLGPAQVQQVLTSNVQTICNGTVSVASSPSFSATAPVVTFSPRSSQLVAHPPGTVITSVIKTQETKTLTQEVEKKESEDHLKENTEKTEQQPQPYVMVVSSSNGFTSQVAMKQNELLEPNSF
HSF1, sequence (Q00613 whole entry): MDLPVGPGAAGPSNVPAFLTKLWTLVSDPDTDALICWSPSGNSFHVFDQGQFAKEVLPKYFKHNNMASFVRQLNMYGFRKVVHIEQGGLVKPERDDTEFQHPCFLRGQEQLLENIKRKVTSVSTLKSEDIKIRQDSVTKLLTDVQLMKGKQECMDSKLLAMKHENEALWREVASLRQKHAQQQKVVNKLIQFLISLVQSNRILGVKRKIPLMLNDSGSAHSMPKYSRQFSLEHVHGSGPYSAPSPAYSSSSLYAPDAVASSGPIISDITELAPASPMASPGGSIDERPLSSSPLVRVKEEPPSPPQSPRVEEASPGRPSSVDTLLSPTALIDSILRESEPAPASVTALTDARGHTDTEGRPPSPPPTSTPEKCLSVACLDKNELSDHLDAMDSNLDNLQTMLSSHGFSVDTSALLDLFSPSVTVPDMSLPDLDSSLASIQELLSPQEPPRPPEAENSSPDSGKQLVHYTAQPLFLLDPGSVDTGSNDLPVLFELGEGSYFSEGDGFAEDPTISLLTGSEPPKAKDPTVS
SPIB, sequence (Q01892 whole entry): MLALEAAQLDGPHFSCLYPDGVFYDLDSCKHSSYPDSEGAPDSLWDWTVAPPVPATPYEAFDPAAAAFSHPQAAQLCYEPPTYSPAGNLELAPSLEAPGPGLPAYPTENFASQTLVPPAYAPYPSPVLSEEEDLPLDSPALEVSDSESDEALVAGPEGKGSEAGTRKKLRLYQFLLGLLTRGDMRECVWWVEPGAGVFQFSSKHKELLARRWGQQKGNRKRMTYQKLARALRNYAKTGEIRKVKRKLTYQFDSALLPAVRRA

Turning to TTTTAG, the binding signal was 1.2 fold enrichment (6-mer frequency, TF over GST control) in the assay with FLI1; 1.07 fold enrichment (6-mer frequency, TF over GST control) with ELK1; 1.19 fold enrichment (6-mer frequency, TF over GST control) with GABPA; 1.19 fold enrichment (6-mer frequency, TF over GST control) with ERG; 1.21 fold enrichment (6-mer frequency, TF over GST control) with ELF1; 1.12 fold enrichment (6-mer frequency, TF over GST control) with EHF. Moreover, the binding signal with SPI1 was 1.15 fold enrichment (6-mer frequency, TF over GST control); with SPIB, 1.3 fold enrichment (6-mer frequency, TF over GST control); in the assay with ELK3, 1.16 fold enrichment (6-mer frequency, TF over GST control); in the assay with FEV, 1.14 fold enrichment (6-mer frequency, TF over GST control); with ETV5, 1.09 fold enrichment (6-mer frequency, TF over GST control); with HSF1, 1.19 fold enrichment (6-mer frequency, TF over GST control). For the same sequence, the binding signal was 1.13 fold enrichment (6-mer frequency, TF over GST control) with SPIC; 1.24 fold enrichment (6-mer frequency, TF over GST control) in the assay with ELF4; 1.1 fold enrichment (6-mer frequency, TF over GST control) in the assay with ELK4; 1.13 fold enrichment (6-mer frequency, TF over GST control) in the assay with ETV2; 1.48 fold enrichment (6-mer frequency, TF over GST control) with CRX; 1.19 fold enrichment (6-mer frequency, TF over GST control) with ETV1.
